Test results from PubChem BioAssay (NCI).
The panel holds about 83,000 compounds, 20% with a hit somewhere; the sample as a whole holds those more often.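 Method: cells in 96-well plates; compound added at one concentration; 48 h incubation; percent growth measured; values under 10 scored active.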 A number with no mark means an inactive call. Activity calls are given as the source filed them.

Each compound was assayed on BT-549 breast (assay: NCI-60 one-dose screen, 48 h (100 = growth as untreated, 0 = no growth, -100 = all killed)). Conditions: 10 µM.
Description: Growth inhibition of the BT-549 human tumor cell line is measured as a screen for anti-cancer activity. Cells are grown in 96 well plates and exposed to the test compound for 48 hours. Compounds are tested at a single concentration, which is 10^-5 M for most compounds. The reported endpoint is percent growth (GI% or GIPRCNT), where numbers from 0 - 100% represent growth inhibition, and numbers from -100% - 0 represent cell death. For example, a value of 40 represents 60% growth inhibition. A value of 0 means no net growth occurred over the course of the experiment. A value of -40 indicates 40% of cells at the beginning of the experiment died by the end of the experiment. A value of -100 means all cells are dead at the end of the experiment.
NCI-60 Human Tumor Cell Lines Screen was performed using the standard one-dose NCI protocol, which is described in more detail at https://dtp.cancer.gov/discovery_development/nci-60/default.htm.
Compounds with GIPRCNT values below 10 were considered active. Activity score was based on GIPRCNT using the following formula: […]
Score is 0 for GIPRCNT values of 100 or above, 50 for GIPRCNT values of 0, and 100 for GIPRCNT values of -100.
With `Cn1c(N)c(N=Nc2ccc(S(=O)(=O)Nc3nccs3)cc2)c(=O)n(C)c1=O` the growth was 97.9%.
`O=C(Nc1ccncc1)C(=O)c1cn(S(=O)(=O)c2ccc(F)cc2)c2ccccc12` gave a growth of 36.9%.
`CCc1ccc2c(c1)N(CCO)C1=C(C(=O)OC1)C2c1ccccc1` (stereo not given) showed a growth of 87.7%.
In the case of `CC(C)=CCc1ccc(O)c(=O)cc1C(C)C`, the growth is reported as -2.13% (active).
Work on `COc1cc(/C(=C2/O[C@@H]([C@H]3COC(C)(C)O3)[C@H]3OC(C)(C)O[C@@H]23)c2ccc3ccccc3c2)cc(OC)c1OC` yielded a growth of 22.2%.
`CCN(CCCCCCCCCCN1CC(=O)N(CCCCCCCCCCN(CC)Cc2ccccc2OC)CC1=O)Cc1ccccc1OC` was tested, and the growth was -50.7% (active).
For `Oc1[nH]c2cc(Cl)ccc2c1/C=c1/ccc2c(c1)N=C(c1cc(F)cc(F)c1)N=2`, the growth was 37.5%.
`N=C(N)c1ccc(-c2ccc(-c3cccs3)s2)s1` was tested, and the growth was 66.9%.
For `Nc1nccc(Nc2ccccc2)n1`, the growth was 103%.
Work on `COC(=O)C1(C)Cc2cc(OC(C)=O)c(OC(C)=O)cc2N1` (stereo not given) yielded a growth of 98.8%.
`Nc1nc(-c2ccccc2Cl)cc(-c2ccc(Cl)cc2Cl)n1` gave a growth of 75.3%.
In the case of `CN1CCC(CNc2cc(C3(C(=O)Nc4cc(C(=O)Nc5ccc(Cl)c(C(F)(F)F)c5)ccc4F)CC3)ncn2)CC1`, the growth is reported as 52.5%.
With `O=C1OCC2=C1C(c1ccc(Cl)c(Cl)c1)c1cc3c(cc1N2CCO)OCCO3` (stereo not given) the growth was 60.4%.
In the case of `CC(=O)O[C@]1(C)CC[C@H]2[C@H](CNCCc3ccc(Cl)cc3)C(=O)O[C@@H]2C2=C(C)C(=O)C[C@H]21`, the growth is reported as 108%.
For `COc1ccc(/C=C2/CN(CCC#N)C/C(=C\c3ccc(OC)cc3)C2=O)cc1`, the growth was 5.02% (active).
`S=C1SCC(c2ccccc2)S1` (stereo not given) gave a growth of 109%.
`COc1ccc(OC)c(/C=C/c2nc(SCc3ccccc3)n(-c3ccc(Cl)cc3)n2)c1` was tested, and the growth was 61.8%.
`COc1cc([C@@H]2c3cc4c(cc3C(Br)[C@H]3COC(=O)[C@H]23)OCO4)cc(OC)c1OC` (stereo not given in full) was tested, and the growth was -12.7% (active).
For `COc1ccc(-c2cc(/C=C3\C(=O)Nc4ccc(Cl)cc43)[nH]n2)cc1OC`, the growth was 99.7%.
Work on `COc1ccc(/C=C2/CN(C(=O)c3ccc(C)cc3)C/C(=C\c3ccc(OC)cc3)C2=O)cc1` yielded a growth of 94%.
`COc1ccc2c(c1)/C(=C\c1c[nH]c3ccc(OC)cc13)C(=O)N2` was tested, and the growth was 57.7%.
`c1ccc([C@H]2CN3CCSC3=N2)cc1` gave a growth of 102%.
Work on `Cc1nc2ccccc2c(N)c1-c1cc(C)c2c(C)nc3ccccc3c2n1` yielded a growth of 58.2%.
Work on `COc1cc(C(=C2O[C@@H]([C@H]3COC(C)(C)O3)[C@H]3OC(C)(C)O[C@@H]23)c2cc(OC)c(OC)c(OC)c2)cc(OC)c1OC` yielded a growth of 111%.
With `O=C1/C(=C\c2ccc(Br)cc2)CN(C(=O)c2ccccc2F)C/C1=C\c1ccc(Br)cc1` the growth was -0.615% (active).
In the case of `N=C(N)c1ccc(-c2ccc(-c3ccco3)o2)cc1`, the growth is reported as 80.2%.
`COc1ccc(/C(=C2\O[C@@H]([C@H]3COC(C)(C)O3)[C@H]3OC(C)(C)O[C@@H]23)c2cc(OC)c(OC)c(OC)c2)cc1O` showed a growth of 57.7%.
In the case of `c1ccc(CP(Cc2ccccc2)c2ccccc2)cc1`, the growth is reported as 96.2%.
In the case of `Clc1ccc(/C=C2\CCCC3=C2N=C2SC=NN2C3c2ccc(Cl)cc2)cc1` (stereo not given), the growth is reported as 117%.
`N=C1c2nc3n(c2C(=O)c2nc4n(c21)CCCC4)CCCC3` was tested, and the growth was -37.2% (active).
`O=C(CCCCC(=O)Nc1ccc2c(c1)/C(=C/c1ccc[nH]1)C(=O)N2)NO` was tested, and the growth was 97.1%.
For `Nc1c(C(=O)Nc2ccccc2)sc2nc3c(cc12)CCCC3`, the growth was 66.6%.
For `Cc1ccc(NC(=O)CSc2nc3ccccc3c(=O)n2CCc2ccccc2)c(C(=O)O)c1`, the growth was 96.8%.
Compound `Cc1ccc2oc3nc(C)c(C(=O)NCc4ccccc4)cc3c(=O)c2c1` has a growth of 95.1%.
With `COc1ccc(-c2nc(-c3nc4ccc(OC)cc4[nH]3)cc3c2[nH]c2ccccc23)cc1` the growth was 39.8%.
`CSc1nc(=O)n(Cc2ccc(Cl)cc2)c(=O)[nH]1` was tested, and the growth was 98%.
With `Nc1ncnc2[nH]c(=O)[nH]c12` the growth was 122%.
`COC(=O)c1c(-c2ccccc2)csc1NC(=O)c1c(-c2ccccc2)noc1C` showed a growth of 59.2%.
Work on `Oc1[nH]c2ccc(Cl)cc2c1/C=c1/ccc2c(c1)N=C(c1cc(F)cc(F)c1)N=2` yielded a growth of 81.9%.
For `COc1ccc(-c2ccc(-c3ccc(C(=N)N)cn3)o2)cc1`, the growth was 86.3%.
